# Results published in paper PMC4336329 (PLoS ONE, 2015).
# Out of some 310,000 compounds screened, about 14,000 (4.5%) showed an effect of 50% or more. The effect is printed as a negative number. The sample holds strong results, similar compounds and a random draw of the others, so the mix is not that of the screen.
# Target: human ether-à-go-go-related gene (hERG) potassium channel (human, UniProt Q12809)
# Assay: primary screen, population patch clamp on CHO cells stably expressing hERG; higher = less effect of the substance
# 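Note: peak tail current of the secondary pulse compared with the same well before compound.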
# human ether-à-go-go-related gene (hERG) potassium channel, sequence (Q12809 whole entry, looked up): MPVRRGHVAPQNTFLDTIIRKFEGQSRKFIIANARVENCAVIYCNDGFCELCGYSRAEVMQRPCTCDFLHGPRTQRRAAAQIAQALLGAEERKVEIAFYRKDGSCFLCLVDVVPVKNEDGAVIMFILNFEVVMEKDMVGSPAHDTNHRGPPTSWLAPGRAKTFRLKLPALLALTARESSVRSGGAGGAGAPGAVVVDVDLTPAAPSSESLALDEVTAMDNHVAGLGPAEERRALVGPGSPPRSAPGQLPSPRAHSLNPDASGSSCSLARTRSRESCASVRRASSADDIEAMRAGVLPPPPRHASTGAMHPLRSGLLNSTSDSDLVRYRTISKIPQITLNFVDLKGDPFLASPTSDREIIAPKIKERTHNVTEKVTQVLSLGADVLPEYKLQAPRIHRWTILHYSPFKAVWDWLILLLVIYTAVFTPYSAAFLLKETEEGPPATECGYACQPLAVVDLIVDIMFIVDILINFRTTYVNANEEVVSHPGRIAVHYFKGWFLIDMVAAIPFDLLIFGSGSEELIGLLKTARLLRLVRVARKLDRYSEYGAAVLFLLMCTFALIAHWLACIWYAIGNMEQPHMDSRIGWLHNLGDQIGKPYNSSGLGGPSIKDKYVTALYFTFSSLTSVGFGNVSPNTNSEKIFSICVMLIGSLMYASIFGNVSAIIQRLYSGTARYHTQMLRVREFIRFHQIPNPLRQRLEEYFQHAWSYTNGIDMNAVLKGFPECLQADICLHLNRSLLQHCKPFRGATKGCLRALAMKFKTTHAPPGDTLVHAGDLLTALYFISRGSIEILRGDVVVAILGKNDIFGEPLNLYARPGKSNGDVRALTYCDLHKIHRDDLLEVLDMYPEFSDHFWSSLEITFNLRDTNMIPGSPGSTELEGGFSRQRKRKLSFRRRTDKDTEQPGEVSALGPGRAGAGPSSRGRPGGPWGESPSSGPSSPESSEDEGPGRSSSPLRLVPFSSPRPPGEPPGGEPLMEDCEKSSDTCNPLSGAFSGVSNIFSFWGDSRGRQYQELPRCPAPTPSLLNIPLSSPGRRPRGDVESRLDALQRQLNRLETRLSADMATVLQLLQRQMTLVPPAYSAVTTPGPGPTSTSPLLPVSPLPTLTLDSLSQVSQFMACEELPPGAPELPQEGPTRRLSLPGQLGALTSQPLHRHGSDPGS
row,Structure (SMILES),"hERG current change (%, negative = inhibition) at 10uM [%]"
1,COc1ccc(S(=O)(=O)N2CCCC(C(=O)N3CCN(c4ccccc4)CC3)C2)cc1Cl (centres unmarked),-62
2,Cc1cccc(C(=O)N/C(=C\c2ccco2)C(=O)N2CCCC2)c1,-18.6
3,O=C(c1cccc(Br)c1)N1CCN(C(=O)N2CCOCC2)CC1,10.4
4,COc1ccc2c(CC(=O)OCC(=O)NC(N)=O)coc2c1,0.524
5,CCc1cccc(OC2OC(CO)C(O)C(O)C2NC(C)=O)c1 (centres unmarked),0.684
6,Cc1ccc(NS(=O)(=O)c2ccc(-c3cnc(C4CC4)o3)cc2)c(C)c1,2.08
7,CCOC(=O)NC(C(Cl)(Cl)Cl)S(=O)(=O)c1ccccc1 (centres unmarked),-6.98
8,COc1ccc(-c2csc3nc(-c4ccccc4)oc(=O)c23)cc1OC,14.3
9,CCOc1ccc(-c2n[nH]c(C)c2Oc2ccc(OC)cc2)c(O)c1,-6.31
10,C=C(C)C(=O)N1CC2(CC(c3cccc(NC(=O)/C=C\C=C/C)c3)=NO2)C[C@H]1C(N)=O (some centres unmarked),0.942
11,COc1ccccc1-c1noc(-c2ccccc2C(=O)Nc2ccccc2)n1,13.9
12,O=C(CSc1nnc2ccccn12)NC(=O)NC1CCCC1,13.4
13,Cc1cccn2c(=O)c3cc(C#N)c(=N)n(CCCN4CCOCC4)c3nc12,-80
14,O=C(/C=C/c1ccccc1)N1CCCN(C(=O)/C=C/c2ccccc2)CC1,-68.5
15,CNc1nc(NCCOC23CC4CC(CC(C4)C2)C3)nc(OCC(F)(F)F)n1,8.55
16,COc1cc(CNCC(C)C)c(Br)cc1OCC(=O)NCc1ccccc1,-10.7
17,O=C(Cn1nc(Cc2cccnc2)c2ccccc2c1=O)NCC1CCCO1 (centres unmarked),9.7
18,CCN(CC)Cc1cc(C(C)=O)ccc1OCC(C)C,-31.5
19,COc1ccc(C(=S)N2CCCC2)cc1Br,-7.39
20,CN1CCN(C(=O)/C=C/c2ccc(C#N)cc2)CC1,-54.3
21,O=C(NCCCc1ccccc1)C1CCN(S(=O)(=O)c2ccc(F)cc2)CC1,-60.7
22,Cc1ccc2nc(COc3ccc(Cl)cc3)cc(=O)n2c1,15
23,CC(C)C(NC(=O)C1CCCCC1)C(=O)Nc1ccncc1 (centres unmarked),9.18

row,Structure (SMILES),"hERG current change (%, negative = inhibition) at 10uM [%]"
1,NS(=O)(=O)c1ccc(NC(=S)Nc2ccc(Br)c(Cl)c2)cc1,21.3
2,CCOC(=O)c1ccc(NC(=O)Nc2ccc3c(c2)OCCO3)cc1,10.6
3,COc1ccccc1-c1coc2c(CN3CCC(C)CC3)c(O)ccc2c1=O,7.18
4,CCCOc1ccc(CSC2=NCCN2)cc1[N+](=O)[O-],-66.7
5,CCCCCC(O)(CCN1CCCCC1)c1ccc(OCC)cc1.Cl (centres unmarked),-77.1
6,COc1cc2cc(CN(Cc3cccnc3)C(=O)Nc3ccccc3)c(=O)[nH]c2cc1OC,-21.8
7,O=C(Nc1nc(-c2cccs2)cs1)C1=COCCO1,-15.9
8,CCOC(=O)Nc1ccc2c(c1)N(C(=O)CCN(C)C)c1ccccc1CC2,-40.7
9,COCCNCC1C(Oc2ccc(Cl)cc2)C(=O)N1c1ccccc1C.Cl (centres unmarked),-8.44
10,COc1ccccc1N(C)S(=O)(=O)c1ccc(Cl)c(C(=O)Nc2ccncc2)c1,-73.4
11,CC(C)NC(=S)N1CCN(C/C=C/c2ccccc2)CC1,-15.5
12,CCC(C)c1ccccc1N1CC(C(=O)NCCC2=CCCCC2)CC1=O (centres unmarked),8.97
13,c1cncc(-c2nc(NCc3ccco3)c3ccccc3n2)c1,-5.1
14,CCOC(=O)c1c(NC(=O)c2ccco2)sc2c1CCCCC2,9.58
15,COc1cccc(Nc2c([N+](=O)[O-])cncc2[N+](=O)[O-])c1,-2.64
16,C=CCn1c(SCC(=O)Nc2ccc3c(c2)OCCO3)nnc1-c1ccco1,-63.3
17,Cc1ccccc1-n1ncc2c1CC(C)(C)CC2NC(=O)CN1CCCC1=O (centres unmarked),9.7
18,CCOc1cc(/C=N/NC(=O)CN2CCOCC2)ccc1OCc1ccccc1,-9.58
19,Cc1cc(N2CCN(C)CC2)nc2ccc(NC(=O)c3cccnc3Cl)cc12,-2.54
20,CCOc1ccccc1NC(=O)c1cc(C(=O)c2cc(OC)ccc2O)coc1=N,-20.3
21,COc1cc(/C=N/Nc2ncc(C(F)(F)F)cc2Cl)cc(OC)c1O,-64.8
22,CCOC(=O)N1CCN(C(=O)C2CCC(=O)N(Cc3cccc(C(F)(F)F)c3)C2)CC1 (centres unmarked),-11.1
23,O=C(CCN1C(=O)c2ccccc2C1=O)Nc1ccc(F)cc1,-6

row,Structure (SMILES),"hERG current change (%, negative = inhibition) at 10uM [%]"
1,COc1ccc(N2CCN(CC(=O)NCc3ccc(Cl)cc3)CC2)cc1,-55.7
2,Nc1nc2n(n1)C(c1cccs1)CC(c1ccccc1)N2 (centres unmarked),-23.5
3,COc1cc(SC)ccc1C(=O)Nc1cccc(S(=O)(=O)NC2=NCCCCC2)c1,4.08
4,O=C(NCCCn1ccnc1)c1cn(-c2ccccc2)nc1-c1ccccc1,-47.1
5,COC(=O)C1=C(C(=O)OC)[C@@H]2N(C)c3ccccc3[C@@]23C[C@@H](C(=O)OC)N(C(=O)c2cccs2)C3=N1,-10.1
6,FC(F)(F)c1cnc(Sc2ncn[nH]2)c(Cl)c1,4.22
7,CCCn1c(SCC(=O)NC2CCCCC2)nnc1-c1ccco1,-20.3
8,COc1ccc2oc(=O)c(C(=O)N3CCc4ccccc43)cc2c1,15.8
9,C=CCOc1ccc(-c2nc3c(c(=O)[nH]c(=O)n3CCC)n2CCCC)cc1,-5.34
10,CCOC(=O)C1(CC2CCCCO2)CCN(S(=O)(=O)c2ccc(OC)cc2)CC1 (centres unmarked),-38.3
11,COc1ccc([C@H]2CC(=O)C=C(c3cccc(C(F)(F)F)c3)C2)cc1,-14.4
12,CCc1ccc(-c2cc(C)no2)cc1S(=O)(=O)NCCN1CCC(C)CC1,-7.14
13,CCS(=O)(=O)N1CCC(C(=O)OCC(=O)c2ccc(Br)cc2)CC1,3.45
14,O=C(CCS(=O)(=O)c1ccc(Br)cc1)N1CCN(c2ccc(F)cc2)CC1,-66.3
15,COc1ccc(NC(=O)c2cc(S(=O)(=O)Nc3ccc(OC)cc3)cs2)cc1,-3.01
16,COC(=O)c1c(NC(=O)C2(C)Cc3ccccc3C(=O)O2)sc2c1CCCC2 (centres unmarked),12.7
17,CC(=O)N1CCN(c2nc3ccc(Br)cc3s2)CC1,-49.4
18,c1ccc(-n2ncc3c(NCc4ccccn4)ncnc32)cc1,0.854
19,CO/N=C/c1ccc(N2CCOCC2)c([N+](=O)[O-])c1,0.313
20,O=C1NCN(c2ccccc2)C12CCN(c1nnnn1-c1ccccc1)CC2,-11.7
21,O=C(O)CCN(CC(=O)c1ccc(Cl)cc1)S(=O)(=O)c1ccc([N+](=O)[O-])cc1,-13.7
22,Cc1ccccc1CSc1nnc2ccc(-c3ccncc3)nn12,-20.8
23,O=c1oc2cc(OCc3c(F)c(F)c(F)c(F)c3F)ccc2cc1-c1ccccn1,14

row,Structure (SMILES),"hERG current change (%, negative = inhibition) at 10uM [%]"
1,CCn1c(CN2CCCCCC2=O)nnc1SCc1cnc(-c2ccccc2)s1,-19.3
2,Nc1c(C(=O)NC23CC4CC(CC(C4)C2)C3)sc2nc3c(c(C(F)(F)F)c12)CCC3,0.00528
3,CC1CCN(C(=O)CN(c2ccccc2)S(=O)(=O)N(C)C)CC1,14.2
4,Cc1cc(/C=C(/C#N)C(=O)Nc2ccc(Cl)cc2)c(C)n1-c1cccnc1,-67.5
5,O=C(CSc1cccc2cccc(Cl)c12)OCC(=O)N1CCN(C(=O)c2ccco2)CC1,-69.2
6,Cc1ccc(-n2cc(CN3CCCN(C=O)CC3)c(-c3ccc(F)cc3)n2)cc1,-18.7
7,CC1CCN(CC(=O)Nc2ccccc2C#N)CC1,3.06
8,CCC1=C(c2ccc(C)cc2)S(=O)(=O)N=C1N1CCC(C(=O)NCCCN2CCCCC2)CC1,20.5
9,COc1ccc(-n2c(C)cc(C(=O)Cn3nc(C(=O)O)c4ccccc4c3=O)c2C)cc1,-1.43
10,Cc1ccc(/C(N)=N/OC(=O)c2ccc3ccccc3c2)cc1,0.62
11,CCN(Cc1ccccc1)C(=O)c1ccc(CS(=O)c2ccccc2C)o1 (centres unmarked),-43.9
12,CCCNC(=O)c1ccc2c(c1)S(=O)(=O)c1ccccc1C2=O,-10.9
13,O=S(=O)(Nc1nc(CN2CCOCC2)nc2sc3c(c12)CCCC3)c1cc(F)ccc1F,-34.9
14,c1ccc(SCCN2CCc3ccccc3C2)cc1,-19.3
15,Cc1cc(N2CCN(C(=O)c3cccs3)CC2)c(F)cc1[N+](=O)[O-],-67
16,Cc1cc(Cl)ccc1OCC(=O)NC1CCCC1,-22.2
17,COc1ccc(-c2cc(N)n(CCC#N)n2)c(OC)c1,4.12
18,COC(=O)CC1(CC(=O)OC)C(=O)NC(=O)NC1=O,7.37
19,COc1ccccc1/C=C/CN1CCC(Oc2cc(C(=O)NC3CC3)ccc2OC)CC1,-76.5
20,COc1ccc(NC(=O)c2ccc(Cl)c(S(=O)(=O)N3CCc4ccccc4C3)c2)cn1,-46.8
